Data published in ChEMBL document CHEMBL1961873, “Compounds: GSK PKIS; Assays: Nanosyn kinase panel” (2012).

Legend:
[1] = biological target: Glycogen synthase kinase-3 beta (Homo sapiens) (UniProt P49841); details: at 1 µM;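 further: reported values are mean percent inhibition of GSK3B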
[2] = biological target: Homeodomain-interacting protein kinase 1 (Homo sapiens) (UniProt Q86Z02); details: at 0.1 µM
[3] = biological target: Homeodomain-interacting protein kinase 1 (Homo sapiens) (UniProt Q86Z02); details: at 1 µM
[4] = biological target: T1, Homeodomain-interacting protein kinase 4 (Homo sapiens) (UniProt Q8NE63); details: at 0.1 µM
T1 sequence (whole entry): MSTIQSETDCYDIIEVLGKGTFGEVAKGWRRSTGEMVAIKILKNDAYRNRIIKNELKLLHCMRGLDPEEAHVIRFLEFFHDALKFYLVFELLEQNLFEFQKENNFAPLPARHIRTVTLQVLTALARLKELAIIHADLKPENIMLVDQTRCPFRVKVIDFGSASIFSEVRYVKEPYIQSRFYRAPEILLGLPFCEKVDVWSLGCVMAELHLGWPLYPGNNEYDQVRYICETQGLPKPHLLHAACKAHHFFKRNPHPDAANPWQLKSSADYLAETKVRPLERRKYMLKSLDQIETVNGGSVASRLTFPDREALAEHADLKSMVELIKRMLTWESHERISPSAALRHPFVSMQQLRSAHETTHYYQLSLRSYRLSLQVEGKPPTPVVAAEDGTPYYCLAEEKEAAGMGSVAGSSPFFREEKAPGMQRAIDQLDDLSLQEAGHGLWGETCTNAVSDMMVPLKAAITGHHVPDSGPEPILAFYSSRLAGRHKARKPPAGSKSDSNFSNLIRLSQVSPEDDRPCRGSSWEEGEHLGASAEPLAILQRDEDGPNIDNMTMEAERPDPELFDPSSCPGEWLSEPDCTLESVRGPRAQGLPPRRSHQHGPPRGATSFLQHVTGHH

[5] = biological target: T1, Homeodomain-interacting protein kinase 4 (Homo sapiens); details: at 1 µM
[6] = biological target: Mitogen-activated protein kinase 9 (Homo sapiens) (UniProt P45984); details: at 0.1 µM
[7] = biological target: Mitogen-activated protein kinase 9 (Homo sapiens) (UniProt P45984); details: at 1 µM
[8] = biological target: Mitogen-activated protein kinase 1 (Homo sapiens) (UniProt P28482); details: at 0.1 µM
[9] = biological target: Mitogen-activated protein kinase 1 (Homo sapiens) (UniProt P28482); details: at 1 µM
[10] = biological target: Mitogen-activated protein kinase 3 (Homo sapiens) (UniProt P27361); details: at 0.1 µM;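 further: each value is a mean inhibition figure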
Mitogen-activated protein kinase 3 (Homo sapiens), sequence (P27361 whole entry): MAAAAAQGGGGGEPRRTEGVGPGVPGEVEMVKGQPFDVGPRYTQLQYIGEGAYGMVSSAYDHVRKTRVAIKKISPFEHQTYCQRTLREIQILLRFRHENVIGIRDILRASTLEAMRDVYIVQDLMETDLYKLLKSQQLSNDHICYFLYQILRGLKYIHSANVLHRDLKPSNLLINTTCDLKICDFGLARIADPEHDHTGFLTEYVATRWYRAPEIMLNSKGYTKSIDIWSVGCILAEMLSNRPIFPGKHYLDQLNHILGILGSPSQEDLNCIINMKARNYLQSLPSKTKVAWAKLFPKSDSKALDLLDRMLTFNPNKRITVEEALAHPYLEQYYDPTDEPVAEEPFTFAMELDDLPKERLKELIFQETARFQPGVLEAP

Glycogen synthase kinase-3 beta (Homo sapiens), sequence (P49841 whole entry, looked up): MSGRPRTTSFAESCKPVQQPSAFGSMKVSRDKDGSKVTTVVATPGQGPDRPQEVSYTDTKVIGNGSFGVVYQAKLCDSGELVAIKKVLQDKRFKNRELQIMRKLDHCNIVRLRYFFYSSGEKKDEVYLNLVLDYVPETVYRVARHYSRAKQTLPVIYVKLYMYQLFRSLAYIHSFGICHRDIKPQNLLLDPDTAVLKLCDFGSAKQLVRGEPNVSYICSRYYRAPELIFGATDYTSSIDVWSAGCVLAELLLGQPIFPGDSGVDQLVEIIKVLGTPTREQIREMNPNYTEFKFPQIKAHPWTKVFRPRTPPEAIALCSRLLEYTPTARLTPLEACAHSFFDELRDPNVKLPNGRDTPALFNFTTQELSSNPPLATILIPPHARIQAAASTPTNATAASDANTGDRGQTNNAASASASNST
Homeodomain-interacting protein kinase 1 (Homo sapiens), sequence (Q86Z02 whole entry, looked up): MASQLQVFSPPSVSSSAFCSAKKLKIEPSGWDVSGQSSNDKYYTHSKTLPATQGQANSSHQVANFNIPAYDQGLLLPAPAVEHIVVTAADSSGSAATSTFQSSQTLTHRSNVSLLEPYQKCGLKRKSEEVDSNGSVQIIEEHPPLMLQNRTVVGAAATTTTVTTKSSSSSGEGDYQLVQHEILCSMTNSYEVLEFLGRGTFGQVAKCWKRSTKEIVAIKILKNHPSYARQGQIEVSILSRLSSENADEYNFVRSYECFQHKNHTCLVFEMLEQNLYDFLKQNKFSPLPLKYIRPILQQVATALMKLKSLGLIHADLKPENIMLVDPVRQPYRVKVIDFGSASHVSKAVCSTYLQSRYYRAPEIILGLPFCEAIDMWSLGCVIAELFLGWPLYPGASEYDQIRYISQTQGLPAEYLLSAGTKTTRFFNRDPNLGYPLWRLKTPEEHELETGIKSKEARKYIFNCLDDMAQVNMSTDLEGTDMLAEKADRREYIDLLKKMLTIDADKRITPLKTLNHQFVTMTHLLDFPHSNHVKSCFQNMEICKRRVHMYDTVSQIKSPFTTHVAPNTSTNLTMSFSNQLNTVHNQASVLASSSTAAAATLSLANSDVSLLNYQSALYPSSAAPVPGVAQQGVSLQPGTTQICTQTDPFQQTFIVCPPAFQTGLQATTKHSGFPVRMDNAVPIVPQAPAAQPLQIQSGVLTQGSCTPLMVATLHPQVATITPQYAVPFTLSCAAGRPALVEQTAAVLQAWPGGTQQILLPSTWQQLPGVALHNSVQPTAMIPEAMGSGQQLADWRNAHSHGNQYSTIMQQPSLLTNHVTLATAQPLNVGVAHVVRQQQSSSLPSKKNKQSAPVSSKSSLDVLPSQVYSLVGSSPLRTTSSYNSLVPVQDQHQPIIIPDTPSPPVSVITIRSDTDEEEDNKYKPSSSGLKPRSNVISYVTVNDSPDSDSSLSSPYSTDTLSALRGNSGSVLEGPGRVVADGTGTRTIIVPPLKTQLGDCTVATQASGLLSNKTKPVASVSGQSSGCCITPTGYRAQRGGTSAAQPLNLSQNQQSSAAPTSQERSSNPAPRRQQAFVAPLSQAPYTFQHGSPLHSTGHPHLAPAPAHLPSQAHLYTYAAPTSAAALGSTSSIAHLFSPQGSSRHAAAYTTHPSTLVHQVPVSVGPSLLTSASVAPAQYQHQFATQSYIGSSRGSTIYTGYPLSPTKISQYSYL
Mitogen-activated protein kinase 1 (Homo sapiens), sequence (P28482 whole entry): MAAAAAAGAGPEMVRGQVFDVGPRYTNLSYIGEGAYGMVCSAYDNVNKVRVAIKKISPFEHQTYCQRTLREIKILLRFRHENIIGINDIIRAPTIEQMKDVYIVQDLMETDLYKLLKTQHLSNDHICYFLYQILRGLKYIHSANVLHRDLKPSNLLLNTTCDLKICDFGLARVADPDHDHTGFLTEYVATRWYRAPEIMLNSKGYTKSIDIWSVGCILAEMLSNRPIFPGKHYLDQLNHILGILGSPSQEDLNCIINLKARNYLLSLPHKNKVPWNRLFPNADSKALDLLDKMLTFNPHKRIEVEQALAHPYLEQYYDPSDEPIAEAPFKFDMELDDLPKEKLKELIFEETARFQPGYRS
Mitogen-activated protein kinase 9 (Homo sapiens), sequence (P45984 whole entry, looked up): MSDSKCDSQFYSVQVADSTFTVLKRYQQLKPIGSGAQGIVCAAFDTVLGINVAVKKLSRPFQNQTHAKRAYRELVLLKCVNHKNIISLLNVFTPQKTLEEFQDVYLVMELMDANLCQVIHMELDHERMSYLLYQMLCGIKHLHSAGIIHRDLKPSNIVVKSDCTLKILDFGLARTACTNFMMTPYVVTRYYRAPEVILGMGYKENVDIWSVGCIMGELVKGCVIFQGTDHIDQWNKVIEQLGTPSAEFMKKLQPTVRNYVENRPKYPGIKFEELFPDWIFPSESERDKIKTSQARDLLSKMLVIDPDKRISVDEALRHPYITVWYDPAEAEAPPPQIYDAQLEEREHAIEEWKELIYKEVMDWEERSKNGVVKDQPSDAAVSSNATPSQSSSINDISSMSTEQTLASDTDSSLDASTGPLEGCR

Structure (SMILES) | inhibition [1] [%] | inhibition [2] [%] | inhibition [3] [%] | inhibition [4] [%] | inhibition [5] [%] | inhibition [6] [%] | inhibition [7] [%] | inhibition [8] [%] | inhibition [9] [%] | inhibition [10] [%]
COC(=O)Nc1nc2ccc(Sc3ccc(NC(=O)Nc4cc(C(F)(F)F)ccc4F)cc3)cc2[nH]1 | 1.89 | 1.74 | 3.89 | 3.14 | 25.5 | 33.9 | 6.37 | -0.51 | -0.71 | 1.68
NC(=O)c1ccc(Oc2nccc(-c3c(-c4ccc(F)cc4)ncn3C3CCNCC3)n2)cc1 | 3.17 | 0.03 | 2.53 | 0.33 | 0.25 |  |  | 5.21 | 6.64 | 3.78
CN1CCN(CCCNc2nc3ccc(Oc4ccc(NC(=O)Nc5cc(C(F)(F)F)ccc5F)cc4)cc3[nH]2)CC1 | -1.5 | -6.94 | -3.43 | 6.45 | 40.6 | 3.11 | 8.71 | 1.47 | 0.12 | 1.55
Cc1ccc(C(=O)NC2CCC2)cc1-c1ccc(C(=O)NCC2CC2)cc1 | 3.43 | -0.93 | 2.06 | -0.06 | 1.07 | 2.74 | 3.35 | 0.32 | 3.11 | 2.05
O=C(Nc1n[nH]c2cc(-c3cc(F)ccc3F)ccc12)C1CC1 |  | -1.3 | 1.85 | -0.9 | 3.56 | 4.38 | 6.23 | 2.24 | 4.09 | 4.01
COc1cc2ncn(-c3cc(OCc4ccccc4C(F)(F)F)c(C(C)=O)s3)c2cc1OC | 2.85 | -0.68 | 4.77 | 3.23 | 7.24 | 0.67 | 0.69 | 5.64 | 5.81 | 3.61
NC(=O)c1cc(-c2ccncc2)cc(-c2ccccc2)c1N | 9.17 | -1.44 | -0.02 | 1.54 | 4.34 | 5.97 | 6.49 | 4 | 6.15 | 3.98
O=C(Nc1n[nH]c2cc(-c3ccccc3)ccc12)C1CC1 |  | 0.47 | 0.72 | 1.87 | 3.44 | 6.25 | 7.19 | 2.48 | 6.01 | 4.31
CCS(=O)(=O)c1ccc(OC)c(Nc2ncc(-c3ccccc3Cl)o2)c1 | 1.12 | 1.24 | 9.06 | 8.83 | 47.5 | 1.42 | 1.23 | 0.66 | 0.84 | 1.66
O=C(Nc1n[nH]c2nc(-c3ccco3)ccc12)C1CC1 |  | 0.14 | 1.4 | 2.3 | 6.99 | 0.84 | 2.1 | 0.04 | 0.76 | 0.6
O=C(Nc1n[nH]c2nc(-c3ccc(O)cc3)c(Br)cc12)C1CC1 |  | 14.7 | 58 | 2.65 | 10.4 | 12.2 | 19.4 | 5.75 | 10.1 | 5.33
Cc1ccc(NC(=O)c2ccoc2)cc1-c1ccc(C(=O)NCC2CC2)cc1 | -0.68 | -3.48 | 0.37 | 0.84 | 0.22 | 3.16 | 2.57 | 3.2 | 3.37 | 2.67
Fc1ccc(-c2ncn(C3CCNCC3)c2-c2ccnc(Oc3ccc4c(c3)OCO4)n2)cc1 | 4.03 | 1.02 | 5.62 | 4.86 | 7.7 |  |  | 7.64 | 11.4 | 5.84
COc1ccc(-c2ccc3c(NC(=O)C4CC4)n[nH]c3n2)cc1 |  | 1.57 | 2.49 | 0.72 | 0.93 | 3.56 | 1.85 | 2.19 | 3.67 | 4.98
Fc1ccc(-c2ncn(C3CCNCC3)c2-c2ccnc(Oc3ccc(Oc4ccccc4)cc3)n2)cc1 | 3.65 | -1.61 | 2.08 | -0.8 | 0.79 |  |  | 5.58 | 9.79 | 3.67
NS(=O)(=O)c1ccc(N/N=C2\C(=O)Nc3ccc(-c4cnco4)cc32)cc1 | 65.2 | -2.16 | 25.2 | 3.05 | 15.6 | 0.65 | 2.38 | 3.21 | 7.04 | 2.36
N#Cc1ccc(Oc2nccc(-c3c(-c4ccc(F)cc4)ncn3C3CCNCC3)n2)cc1 | 1.96 | -4.47 | -6.22 | -0.7 | -0.61 |  |  | 4.87 | 6.51 | 6.9
